PubChem BioAssay (NCI)
The panel holds about 83,000 compounds, 20% with a hit somewhere; the sample as a whole holds those more often.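 Cell lines were cultured in 96-well plates, exposed to a single compound concentration, and assessed for percent growth 48 hours later.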 The source made the active and inactive calls. How the source made its calls: active means growth percent below 10; inactive means the rest.

How the values were obtained:
Assay in all cases: NCI-60 one-dose screen, 48 h (100 = growth as untreated, 0 = no growth, -100 = all killed)
Details in all cases: 10 µM unless noted
SR leukemia = test system: SR leukemia
RPMI-8226 leukemia = test system: RPMI-8226 leukemia
OVCAR-8 ovarian = test system: OVCAR-8 ovarian
OVCAR-5 ovarian = test system: OVCAR-5 ovarian
OVCAR-4 ovarian = test system: OVCAR-4 ovarian
SK-OV-3 ovarian = test system: SK-OV-3 ovarian
IGROV1 ovarian = test system: IGROV1 ovarian
OVCAR-3 ovarian = test system: OVCAR-3 ovarian
HS 578T breast = test system: HS 578T breast
NCI/ADR-RES ovarian = test system: NCI/ADR-RES ovarian

Measured: growth

CCN1C(=O)N(CC)C2C1NN=c1s/c(=C3\C(=O)N(CCC(C)C)c4ccccc43)c(=O)n12 (stereo not given)
inactive: SR leukemia 16.7% | RPMI-8226 leukemia 17% | OVCAR-5 ovarian 34.1% | OVCAR-4 ovarian 45.5% | SK-OV-3 ovarian 43.7% | IGROV1 ovarian 19.4% | HS 578T breast 15%
active: OVCAR-8 ovarian 9.81% | OVCAR-3 ovarian 3.23% | NCI/ADR-RES ovarian 8.98%

COc1ccc(C(=O)/C=C/c2ccc(Cl)cc2)cc1S(=O)(=O)Nc1c(N)nc(SC)[nH]c1=O
inactive: RPMI-8226 leukemia 10% | OVCAR-8 ovarian 10.8% | OVCAR-5 ovarian 86.3% | OVCAR-4 ovarian 66.7% | SK-OV-3 ovarian 97.4% | IGROV1 ovarian 40.1% | OVCAR-3 ovarian 10.1% | HS 578T breast 81.4% | NCI/ADR-RES ovarian 97.5%
active: SR leukemia 9.2%

Cc1ccc(C)c2c(C)c(C(=O)Nc3cccc(-n4cccn4)c3)oc12
inactive: SR leukemia 56.7% [50 µM] | RPMI-8226 leukemia 43.8% [50 µM] | OVCAR-8 ovarian 42.4% [50 µM] | OVCAR-5 ovarian 93.6% [50 µM] | OVCAR-4 ovarian 50.4% [50 µM] | SK-OV-3 ovarian 111% [50 µM] | IGROV1 ovarian 76.3% [50 µM] | OVCAR-3 ovarian 82% [50 µM] | HS 578T breast 81.1% [50 µM] | NCI/ADR-RES ovarian 54.3% [50 µM]

Ic1ccccc1I
inactive: SR leukemia 90.1% | RPMI-8226 leukemia 104% | OVCAR-8 ovarian 96.8% | OVCAR-5 ovarian 98% | OVCAR-4 ovarian 101% | SK-OV-3 ovarian 106% | IGROV1 ovarian 99.8% | OVCAR-3 ovarian 110% | HS 578T breast 97.1% | NCI/ADR-RES ovarian 101%

O=P(O)(O)OCC1OC(n2cnc3c(NCc4ccco4)ncnc32)C(O)C1O (stereo not given)
inactive: SR leukemia 27.1% | OVCAR-5 ovarian 45.3% | OVCAR-4 ovarian 15.7% | HS 578T breast 32.5% | NCI/ADR-RES ovarian 19.5%
active: RPMI-8226 leukemia -23.6% | OVCAR-8 ovarian 9.63% | SK-OV-3 ovarian 1.95% | IGROV1 ovarian -36.4% | OVCAR-3 ovarian -72%

Cc1cccc(N2CCC(=O)NC2=S)c1
inactive: SR leukemia 121% | RPMI-8226 leukemia 117% | OVCAR-8 ovarian 99.9% | OVCAR-5 ovarian 105% | OVCAR-4 ovarian 107% | SK-OV-3 ovarian 107% | IGROV1 ovarian 103% | OVCAR-3 ovarian 110% | HS 578T breast 107% | NCI/ADR-RES ovarian 105%

COC(=O)c1c2c(c(C)[n+]([O-])c1C)C(=O)C(NCc1cccc(Cl)c1)=CC2=O
active: SR leukemia 9.98% | OVCAR-8 ovarian -5.76% | OVCAR-4 ovarian -76% | IGROV1 ovarian 2.76% | OVCAR-3 ovarian -23.9% | NCI/ADR-RES ovarian 0.849%
inactive: RPMI-8226 leukemia 26.9% | OVCAR-5 ovarian 40.6% | SK-OV-3 ovarian 81.3% | HS 578T breast 79.1%

Cc1ccc(C=C2C(=O)NC(=O)NC2=O)cc1
inactive: SR leukemia 96.9% | RPMI-8226 leukemia 103% | OVCAR-8 ovarian 100% | OVCAR-5 ovarian 107% | OVCAR-4 ovarian 110% | SK-OV-3 ovarian 105% | IGROV1 ovarian 104% | OVCAR-3 ovarian 105% | HS 578T breast 105% | NCI/ADR-RES ovarian 102%

CC(C)(C)n1cc(-c2ccnc(NCCNS(=O)(=O)c3ccc(O)cc3)c2)c(-c2cccc(O)c2)n1
inactive: SR leukemia 88% | RPMI-8226 leukemia 80% | OVCAR-8 ovarian 96% | OVCAR-5 ovarian 97.1% | OVCAR-4 ovarian 94.1% | SK-OV-3 ovarian 116% | IGROV1 ovarian 112% | OVCAR-3 ovarian 114% | HS 578T breast 97.6% | NCI/ADR-RES ovarian 107%

C=C(C)[C@@H]1CCC[C@]2(C(=O)O)CC[C@]3(C)[C@@H](CC[C@@H]4[C@@]5(C)C/C(=C/c6ccncc6)C(=O)C(C)(C)[C@@H]5CC[C@]43C)[C@@H]12
inactive: OVCAR-8 ovarian 24.9% | OVCAR-5 ovarian 47.9% | OVCAR-4 ovarian 28.4% | SK-OV-3 ovarian 78% | IGROV1 ovarian 22.6% | OVCAR-3 ovarian 11.5% | HS 578T breast 53% | NCI/ADR-RES ovarian 37.5%
active: SR leukemia 3.51% | RPMI-8226 leukemia -9.5%

O=C(NNC(=O)c1ccc(NC(=O)c2ccccn2)cc1)Nc1ccc2ccccc2c1
inactive: SR leukemia 126% | RPMI-8226 leukemia 109% | OVCAR-8 ovarian 102% | OVCAR-5 ovarian 121% | OVCAR-4 ovarian 106% | SK-OV-3 ovarian 115% | IGROV1 ovarian 109% | OVCAR-3 ovarian 126% | HS 578T breast 111% | NCI/ADR-RES ovarian 106%

Cc1ccc(-c2nc(-c3cn(C)c4ncccc34)cs2)cc1
inactive: HS 578T breast 13.7% [100 µM]
active: SR leukemia 3.67% [100 µM] | RPMI-8226 leukemia -7.33% [100 µM] | OVCAR-8 ovarian -3.32% [100 µM] | OVCAR-5 ovarian -5.34% [100 µM] | OVCAR-4 ovarian -21.5% [100 µM] | SK-OV-3 ovarian -33.7% [100 µM] | IGROV1 ovarian -0.0952% [100 µM] | OVCAR-3 ovarian -28.5% [100 µM] | NCI/ADR-RES ovarian -24.9% [100 µM]
